From PubChem BioAssay (NCI) come the findings set out here.

Test systems include NCI-H23 lung; NCI-H226 lung; NCI-H322M lung; HOP-62 NSCLC; NCI-H460 lung; HOP-92 NSCLC; A549/ATCC NSCLC; 786-0 renal; COLO 205 colon; DU-145 prostate; K-562 leukemia; MALME-3M melanoma; MDA-MB-231 breast; SF-268 CNS; SF-295 CNS; SF-539 CNS; UACC-257 melanoma; M14 melanoma; RXF 393 renal; NCI-H522 lung.
Common to all, as to test: NCI-60 one-dose screen, 48 h (100 = growth as untreated, 0 = no growth, -100 = all killed)
Holding throughout (details): 10 µM

The panel holds about 83,000 compounds, 20% with a hit somewhere; the sample as a whole holds those more often.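 Note: values are percent growth. 100 is the growth of untreated cells, values between 100 and 0 indicate rising inhibition; between -100 and 0 indicates cell death.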 A number with no mark means an inactive call. Activity calls are given as the source filed them. Rule for the calls: active = growth percent below 10; inactive = the rest.

With `CCCCSc1nc(Nc2ccc(/C(C)=N/NC(N)=S)cc2)c(C#N)c(-c2ccc(F)cc2)n1`, the growth is 21% in the experiment on NCI-H23 lung; 20.7% in the experiment on NCI-H226 lung; 53.8% in the experiment with NCI-H322M lung; 22.7% in the experiment on HOP-62 NSCLC; 18.4% in the experiment with NCI-H460 lung; -18.5% (active) in the experiment on HOP-92 NSCLC. The growth was 8.95% (active) with A549/ATCC NSCLC; -20.5% (active) with 786-0 renal; 47.1% in the experiment on COLO 205 colon; 41.5% in the experiment with DU-145 prostate; 71.9% with K-562 leukemia; 33.9% with MALME-3M melanoma. In addition, the growth in the experiment with MDA-MB-231 breast is 3.28% (active); in the experiment with SF-268 CNS, 90.1%; in the experiment with SF-295 CNS it was 28.5%; with SF-539 CNS, -13.5% (active); with UACC-257 melanoma it was 78.6%; in the experiment with M14 melanoma, 79%.

Regarding `S=c1nc(-c2ccccc2)cc(-c2cc3ccccc3nc2Cl)[nH]1`, the growth in the experiment with NCI-H23 lung is 78.5%; with NCI-H226 lung it was 76.8%; in the experiment with NCI-H322M lung, 98.5%; in the experiment on HOP-62 NSCLC it was 72.7%; in the experiment with NCI-H460 lung, 90.4%; with HOP-92 NSCLC, 75.9%. Besides, the growth in the experiment on A549/ATCC NSCLC is 86.1%; in the experiment on 786-0 renal it was 90.5%; in the experiment on COLO 205 colon it was 96.3%; in the experiment on DU-145 prostate, 90.5%; in the experiment on K-562 leukemia, 14.2%; with MALME-3M melanoma, 66.4%. The growth in the experiment on RXF 393 renal was 91.2%; in the experiment with SF-268 CNS, 70.5%; with SF-295 CNS, 55.8%; in the experiment on SF-539 CNS, 72.3%; with UACC-257 melanoma it was 81.6%; in the experiment with M14 melanoma, 36.7%.

`CC1(C)CC[C@]2(C(=O)Nc3ccccc3)CC[C@]3(C)C(=CC[C@@H]4[C@@]5(C)CC[C@H](N)C(C)(C)[C@@H]5CC[C@]43C)[C@H]2C1`: the growth was 68.8% in the experiment on NCI-H23 lung; 88.3% in the experiment with NCI-H226 lung; 105% in the experiment on NCI-H322M lung; 103% with HOP-62 NSCLC; -30.2% (active) in the experiment on NCI-H460 lung; 70.2% in the experiment on HOP-92 NSCLC. For the same compound, the growth is 74.4% in the experiment on A549/ATCC NSCLC; 65.3% in the experiment on 786-0 renal; -36.4% (active) in the experiment on COLO 205 colon; 26.6% in the experiment with DU-145 prostate; 83.7% in the experiment with MALME-3M melanoma; 71.7% in the experiment with MDA-MB-231 breast. For the same compound, the growth with RXF 393 renal is 59.8%; in the experiment on SF-268 CNS, 119%; with SF-295 CNS it was 52.7%; with SF-539 CNS it was 87.8%; in the experiment with UACC-257 melanoma, 103%; in the experiment with M14 melanoma, 82.4%.

As for `COc1ccc(NC(=O)Cn2c(/C=C/c3ccc(N(C)C)cc3)nc3ccccc3c2=O)cc1`, the growth is 49.8% with NCI-H23 lung; -15.2% (active) in the experiment on NCI-H226 lung; 46.4% in the experiment on NCI-H322M lung; 39.3% in the experiment on HOP-62 NSCLC; 19.5% in the experiment on NCI-H460 lung; -2.51% (active) in the experiment with HOP-92 NSCLC. The growth in the experiment with A549/ATCC NSCLC was 15.2%; with 786-0 renal, 7.97% (active); with COLO 205 colon, 47%; in the experiment with DU-145 prostate it was 6.75% (active); in the experiment with K-562 leukemia it was 58.8%; in the experiment with MALME-3M melanoma it was 7.28% (active). The growth in the experiment with MDA-MB-231 breast is 18.8%; with SF-268 CNS, 73%; with SF-295 CNS it was 49.5%; in the experiment with SF-539 CNS it was -60.2% (active); in the experiment with UACC-257 melanoma it was 67.7%; in the experiment with M14 melanoma, 81%.

On to `C=C(C)[C@@H]1CC[C@]2(C(=O)OC)CC[C@]3(C)[C@H](CC[C@@H]4[C@@]5(C)CC[C@H](N)C(C)(C)[C@@H]5CC[C@]43C)[C@@H]12`, for which the growth is -94.8% (active) in the experiment on NCI-H23 lung; -89.3% (active) with NCI-H226 lung; -96.5% (active) with NCI-H322M lung; -81.6% (active) with HOP-62 NSCLC; -53.7% (active) in the experiment on NCI-H460 lung; -77.8% (active) with NCI-H522 lung. Besides, the growth in the experiment on A549/ATCC NSCLC is -86.9% (active); with 786-0 renal, -98% (active); in the experiment with COLO 205 colon, -68.9% (active); in the experiment with DU-145 prostate, -87.9% (active); in the experiment with MALME-3M melanoma it was -97.7% (active); with MDA-MB-231 breast, -97.8% (active). For the same compound, the growth with RXF 393 renal is -96% (active); in the experiment with SF-268 CNS, -65.3% (active); with SF-295 CNS, -94.1% (active); in the experiment on SF-539 CNS it was -99.8% (active); in the experiment with UACC-257 melanoma it was -70% (active); in the experiment on M14 melanoma it was -74% (active).

In the case of `Cc1ccc(S(=O)(=O)c2nc(-c3ccccc3)oc2S(=O)(=O)CC(=O)N2CCCC2)cc1`, the growth was -77.9% (active) in the experiment with NCI-H23 lung; 56.3% in the experiment on NCI-H226 lung; 73.6% with NCI-H322M lung; 78.3% with HOP-62 NSCLC; 26.4% in the experiment on NCI-H460 lung; 63.4% with A549/ATCC NSCLC. Moreover, the growth in the experiment with 786-0 renal was -57.3% (active); in the experiment on COLO 205 colon, -93.2% (active); in the experiment on DU-145 prostate, -98.5% (active); in the experiment with MALME-3M melanoma, -94.9% (active); in the experiment with MDA-MB-231 breast, -94.8% (active); in the experiment with RXF 393 renal, -93.8% (active). Further, the growth with SF-268 CNS was -0.601% (active); in the experiment with SF-295 CNS it was 70.3%; with SF-539 CNS, -100% (active); in the experiment with UACC-257 melanoma, -92.2% (active); in the experiment on M14 melanoma, -48.3% (active).

On to `CN1C/C(=C\c2ccc(O)cc2O)c2[o+]c3cc(O)ccc3cc2C1`, for which the growth in the experiment on NCI-H23 lung was 56.6%; with NCI-H226 lung, 56.3%; in the experiment on NCI-H322M lung, 88%; with HOP-62 NSCLC, 77.8%; with NCI-H460 lung, 35.8%; in the experiment with NCI-H522 lung, -0.58% (active). Besides, the growth with A549/ATCC NSCLC was 99.5%; in the experiment on 786-0 renal it was 41.7%; in the experiment with COLO 205 colon it was 58.3%; with DU-145 prostate, 78.7%; in the experiment on K-562 leukemia, 34.9%; with MALME-3M melanoma, 26.5%. The growth in the experiment on MDA-MB-231 breast was 14.2%; in the experiment on SF-268 CNS, 70%; with SF-295 CNS, 92.5%; in the experiment on SF-539 CNS it was -8.51% (active); in the experiment on UACC-257 melanoma, 58.5%; in the experiment on M14 melanoma it was 55.2%.

In the case of `COc1ccc(C(=O)CSc2nnc(-c3c[nH]c4ccccc34)n2-c2ccccc2)cc1`, the growth with NCI-H23 lung is 56.5%; with NCI-H226 lung, 0.0587% (active); with NCI-H322M lung, 58.3%; in the experiment on HOP-62 NSCLC it was 8.82% (active); in the experiment on NCI-H460 lung, 65.5%; with NCI-H522 lung, 45.7%. Besides, the growth in the experiment on A549/ATCC NSCLC is 74%; with 786-0 renal, 45.2%; with COLO 205 colon, 84.8%; in the experiment on DU-145 prostate, 68.9%; in the experiment on K-562 leukemia, 58.2%; with MALME-3M melanoma it was -16.2% (active). In addition, the growth in the experiment with MDA-MB-231 breast is 32.5%; in the experiment on SF-268 CNS, 41%; in the experiment on SF-295 CNS it was 36.2%; in the experiment with SF-539 CNS it was 28.5%; with UACC-257 melanoma it was 59.5%.

For the compound `COC[C@@H](CC(C)C)N=C1NC(=O)/C(=C/c2ccc3ncsc3c2)N1`, the growth is -10.5% (active) in the experiment on NCI-H23 lung; -1.9% (active) in the experiment on NCI-H226 lung; 15.8% in the experiment on NCI-H322M lung; 3.81% (active) in the experiment on HOP-62 NSCLC; 7.24% (active) in the experiment on NCI-H460 lung; -3.68% (active) in the experiment on NCI-H522 lung. Moreover, the growth with A549/ATCC NSCLC is 13.5%; in the experiment with 786-0 renal, 23.5%; with COLO 205 colon, -11.8% (active); in the experiment with DU-145 prostate, 15.7%; with K-562 leukemia it was 11.8%; with MALME-3M melanoma, 8.01% (active). Besides, the growth in the experiment on MDA-MB-231 breast was 9.26% (active); in the experiment with RXF 393 renal, -36.9% (active); in the experiment with SF-268 CNS, 16%; in the experiment on SF-295 CNS, 23.2%; in the experiment with SF-539 CNS, -20.5% (active); in the experiment with UACC-257 melanoma, 16.2%. Moreover, the growth with M14 melanoma was 42.3%.
